These results are taken from PubChem BioAssay AID1508600 (Functional Genomics Laboratory (NCATS/FGL), 2020).

Screen size: about 53,000 sequences; about 3,700 (7%) were called active.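 The calls were made as follows: active = gene knockdowns whose robust z-score for IL-1 alpha signal is at least 2 or at most -2, so actives lie on both sides; inactive = the rest.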 Many of the other results were omitted from the sample, so actives are more common in it than they were.

The nature of this assay: Components of the Cytosolic LPS Sensing Pathway: Gene Identification via Genome-wide siRNA Screen.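 Also: robust z of the log signal after scaling to non-targeting control siRNA wells of the plate.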 Particulars: RAW264.7 macrophages, IL-1a HTRF, actives lie on both sides, screened at 100 nM (by protocol), cells primed 5 h with Pam3CSK4 first. A digest of the protocol:
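Read-out: IL-1a HTRF on supernatant, divided by plate negative-control median ×100, log-transformed and converted to robust z-score. Cells were RAW264.7 given 100 nM siRNA, Pam3CSK4-primed 5 hours, then LipidA-transfected 24 hour.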
In general terms: Time-resolved FRET reads energy transfer from a long-lived donor to a nearby acceptor.
Turning to UACCCGAAUGCAGACAGGATT against Raet1a, the z-score is 0.667 (inactive).
In the case of GCUUUAUUCACUCACUUUCTT against Chsy3, the z-score was 0.814 (inactive).
As to GGAAUGAUAGAAAAUGGACTT against Gvin1, the z-score is -2.16 (active).
With GGUAAUGAGGACAUGGAUCTT against Lyrm4 the figure was 0.467 (inactive); with CAUUUACAUUCUUAUUACCTT against Olfr473, -1.43 (inactive).
With GGUGACUGAAAUCAAACACTT against Il9r the figure was -1.71 (inactive).
Under GGCGGCUGAAAGUUUUGCATT against Pklr stands 0.94 (inactive).
Regarding GGCAACCUGCUGGUAAUCATT against Adrb3, the z-score is 3.53 (active).
With GCUAAAAGGCUACGGGAGUTT against Bhlhe23 the figure was -0.266 (inactive).
Under GCAGAGAUACCUAUCAAAGTT against Angptl4 stands 1.16 (inactive); under GGAGAACCAUAAUAAGAGUTT against Tnfrsf26, -2.88 (active); under GGAAAAGAAAGAUGUGACUTT against Trappc9, -2.55 (active).
Under GCAGGCAUUCUGCUCUAUATT against Oxgr1 stands 1.01 (inactive).
On to GCGUGAGAGAUACCGCCAUTT against Gnai2, for which the z-score is -0.847 (inactive).
With GGAUGCUGAAGUAAUAGUGTT against Tbc1d15 the figure was 0.0714 (inactive).
With GGCUGGAUGUAGAAAAUAUTT against Aspm the figure was -2.1 (active); with CUACGUGCUAGCUCAAGGATT against Mmp28, -1.1 (inactive).
Under GGGUUAUGAAGAAGCUCCUTT against Olfr1262 stands -1.52 (inactive); under GCACUGUCGCAUCAUCAGATT against D230025D16Rik, 1.83 (inactive).
Turning to GCAGUGAAGUCCAAGUUAGTT against Pold3, the z-score is -0.456 (inactive).
With CGUGGAAGAAAUAAUUAGGTT against Faap24 the figure was 0.664 (inactive); with GCACAAAUUUGGUAGUGUUTT against Nup50, -1.53 (inactive).
With GGAGCAAGACAUAUAGAAATT against Spsb2, the z-score is 2.26 (active).
Take GGGAAAGUUUUGUUCUGUATT against Ezr: the z-score is 0.31 (inactive).
Under GGAUCUGGAGAAGAUGAUGTT against Ret stands -0.822 (inactive); under GGCGAAAAUUACUCGAAAGTT against Penk, 0.941 (inactive).
Under GGAAGGUGAAGCCAGUUUCTT against Traf3ip2 stands 2.02 (active); under GCAAGCAGAGAUGUUACAUTT against Olfr1284, -0.975 (inactive).
Under GGUUACUAUGGAGACCUGGTT against Mia stands 0.429 (inactive).
As to GCAUUUCCCAGCCUGAUACTT against Aif1l, the z-score was -0.584 (inactive).
As to GGACUGUCAGUACUGUCAATT against Agr3, the z-score is 0.445 (inactive).
With CCUGAAAUGCUAAGACUACTT against Gm5142 the figure was 1.15 (inactive).
With GGUAAUGGAAAUGAACAAATT against Zfp353-ps the figure was 0.381 (inactive); with GCUUGGUCAUUUUAAUAGGTT against Zscan29, -0.527 (inactive).
With GCCUCUGUCAAGUCUUGGATT against Ftl1 the figure was -2.17 (active); with CGAGCAAUGUUAAAAAUGATT against Slain2, -0.993 (inactive); with GAACAGUCCUUUUAUGGAUTT against Vmn1r33, 0.38 (inactive).
As for GGCAAUAACAUUGCCUCGGTT against Igf1r, the z-score is 0.632 (inactive).
Consider GCCAAUAAGAACAACGAUGTT against Des, for which the z-score is 0.732 (inactive).
With CGUAAAUAUGCCCGUAGUUTT against Bpifa1 the figure was 0.31 (inactive); with GGCAAAAUUUGUGUGCAAATT against Mrc1, 1.02 (inactive).
Under GGAAAAUCACUUCAUUCACTT against Ltk stands 0.893 (inactive); under CCAUAGCUCUGGAAUGGUGTT against Kcnt1, -2.59 (active).
Under GGAAUCCUUUUCUUUCUAATT against Slc13a1 stands 0.0492 (inactive).
Take GGAGAAUCUUCAACACUGGTT against Adprh: the z-score is -0.951 (inactive).
Under GGACCACCGUGAUCAACAUTT against Ifitm2 stands 0.215 (inactive); under CCAAUUCCUGGGUGCACACTT against Olfr309, -0.691 (inactive); under GCCUUUAUAGGAUUUCAAATT against Ppp2r5e, 0.678 (inactive).
With GUAUCAUGACAGCUGUUUUTT against Olfr519 the figure was -0.254 (inactive); with CCGAGUCUUGAACUAGGCATT against Six2, -2.01 (active).
Consider CCAUCUUGAAGAUUCGUUCTT against Olfr486, for which the z-score was -1.24 (inactive).
Under GUUCCUGCUGAUCAAGGACTT against Nsmce3 stands 0.2 (inactive); under GGUGGCCGUGAAGAAGAUCTT against Mapk4, -0.902 (inactive).
With GGACUGACUGGAUUUUUCCTT against Adamts12 the figure was -0.102 (inactive); with GGAGCUAAAUGGCUCUGAUTT against Boc, 2.98 (active).
With CGCAUGUUCAUAGGACUGCTT against Olfr1420 the figure was 0.453 (inactive); with GGUCACUUCCUUAAUUUUATT against Disc1, -1.62 (inactive); with “GGAUGAGCAGAAAUGUGUATT against Plekho2”, 0.931 (inactive).
With GGAUUACAGAAGCCCACACTT against Plekhn1, the z-score is -0.719 (inactive).
With GCGUAAGGAAUUGUCUAACTT against Hoxd12 the figure was 4.05 (active).
Regarding GGACAUCCAUCAGUACAGGTT against Hras, the z-score was 0.812 (inactive).
Under GCAUCCUACUUCUCAACUUTT against Ceacam12 stands 0.328 (inactive).
With “GGAAAACUGCGUUUGGAAATT against Neil3” the figure was 0.387 (inactive); with CCCAGCAGAAUAACUGCCATT against Pantr1, 2.55 (active); with GCCCUCAUUUGUCCUACAUTT against Arhgef2, 0.202 (inactive).
Take GCAUCCUGGCUUAUCCAUUTT against Hmgb1: the z-score is -0.393 (inactive).
With CGCAAAAACUGGUGUAACCTT against Arhgef1, the z-score was -0.958 (inactive).
Under GCUACCAUUUGAUCAGUUUTT against Entpd1 stands 0.665 (inactive); under GGUUACCACACUAUGUUACTT against Tbc1d2b, 0.454 (inactive); under CCACCUACGUCAACACUAATT against Kcnh6, -1.8 (inactive).
With GGUUCCUACGAGUUCACUGTT against B130024G19Rik the figure was -2.76 (active).
Under CCCUUCUCACUAACAUACATT against Dach1 stands 1.18 (inactive); under GAACUCUUCCAGUGGAAGUTT against Dctpp1, -1.5 (inactive); under AACACUGGGUACAUCUACATT against H2-Q7, 1.75 (inactive).
With GCUACAGAACCUGCUCUACTT against Thoc5, the z-score was 0.391 (inactive).
Under CCAUAGGUAUCAUUGCAAGTT against Tas2r139 stands -2.16 (active); under GACCAGAAAUUUAAGUGCUTT against Dnajc30, 1.5 (inactive).
For GGAUGAAUCUGAAGAUUCCTT against Nol3, the z-score is 0.113 (inactive).
With GGAGAAGCUAAGAAACGAGTT against Acyp2 the figure was -0.696 (inactive); with GGACCUCAUCUACAGAAUGTT against Tssk1, 0.878 (inactive); with CCACGGUUAUGAUGACGACTT against Dyrk1b, 1.89 (inactive).
Under GGCUAGAAAACCUCUAUCUTT against Lrrc18 stands -2.11 (active); under GGCCUUGUACUUACACAAGTT against Rspo1, 0.398 (inactive); under GCUGAACCUAUGAGGGAGATT against Gpank1, 0.809 (inactive).
Under CCUGAACGACAGAUUGGCATT against Krt20 stands -0.697 (inactive); under CCAGUUGACAGGUUUGAUCTT against Habp4, -0.255 (inactive); under GGACAAGAAGCCACUGACATT against Arrb1, 2.2 (active).
Consider GUGGAUACGUGGGAAAGUCTT against Nmnat1, for which the z-score is 0.0316 (inactive).
With CCAUUUUUCCUACGUGGGUTT against Zfand2a the figure was 0.449 (inactive).
Consider GGAUGAAAACACUGAAUACTT against Olfr644, for which the z-score was -0.714 (inactive).
On to GGGCCAAUAGGAGUUCUUUTT against Tcf20, for which the z-score is 0.285 (inactive).
Under GGCGAAAGUGCUUUUCCUGTT against Gbp8 stands 1.03 (inactive).
With CGGGACAUUCGUGAUCUUATT against Tmem114 the figure was -2.38 (active); with CCCAUCCAAUAAGCAAUUGTT against Lpcat2, -0.696 (inactive); with GGAGUUGAUUGAGGUAAAGTT against Mettl3, -1.83 (inactive).
Under GGAAUUCAAGGGCUCCACATT against Grip1 stands 0.378 (inactive); under GGAUGUGGUUCAGAAGGCCTT against Stab1, -0.29 (inactive); under “GGUUAUAAAACUAUGGAACTT against Map2k5”, 0.133 (inactive).
As for GCUCGUGUCAGAACCGAUGTT against Rwdd3, the z-score was 2.39 (active).
With GGUUCGACGAAGAUCAGAGTT against Akap1 the figure was -0.634 (inactive).
Under GGCUGAAGCUCGACUGAAGTT against Abcf3 stands 2.35 (active); under CCAGUCUUGCCCUUUAGUGTT against Foxi2, -1.88 (inactive); under GGAAGAUAAAUGUCACAAATT against AA792892, 0.392 (inactive).
With GGUUCAGACCAUCUUGGAATT against Bag3 the figure was -0.936 (inactive); with GCUACGUGUACCUGGAGUGTT against Cpeb1, -0.502 (inactive); with GGAGAAGGAGAUGUCCAAUTT against Guca2b, 0.777 (inactive).
For the sequence CCUACGUGAUCAACAAGCATT against Fxn, the z-score was 0.682 (inactive).
Under GGCCAGGACCUAAAUACAATT against Tmem231 stands 3.25 (active).
